# Measured values reported in the supplement of paper PMC6411743.
# ± gives the standard deviation of the averaged measurements. The full data set covers some 6,200 targets. This sample favours those with the largest changes.
# What was measured:
# Assay in all cases: NP40-soluble protein abundance relative to vehicle (solubility fold change) (ratio); higher = more soluble protein in presence of AMP-PNP
# UniProt Q58A45|Q58A45-3 = target: T1, UniProt Q58A45|Q58A45-3
# T1 sequence (whole entry): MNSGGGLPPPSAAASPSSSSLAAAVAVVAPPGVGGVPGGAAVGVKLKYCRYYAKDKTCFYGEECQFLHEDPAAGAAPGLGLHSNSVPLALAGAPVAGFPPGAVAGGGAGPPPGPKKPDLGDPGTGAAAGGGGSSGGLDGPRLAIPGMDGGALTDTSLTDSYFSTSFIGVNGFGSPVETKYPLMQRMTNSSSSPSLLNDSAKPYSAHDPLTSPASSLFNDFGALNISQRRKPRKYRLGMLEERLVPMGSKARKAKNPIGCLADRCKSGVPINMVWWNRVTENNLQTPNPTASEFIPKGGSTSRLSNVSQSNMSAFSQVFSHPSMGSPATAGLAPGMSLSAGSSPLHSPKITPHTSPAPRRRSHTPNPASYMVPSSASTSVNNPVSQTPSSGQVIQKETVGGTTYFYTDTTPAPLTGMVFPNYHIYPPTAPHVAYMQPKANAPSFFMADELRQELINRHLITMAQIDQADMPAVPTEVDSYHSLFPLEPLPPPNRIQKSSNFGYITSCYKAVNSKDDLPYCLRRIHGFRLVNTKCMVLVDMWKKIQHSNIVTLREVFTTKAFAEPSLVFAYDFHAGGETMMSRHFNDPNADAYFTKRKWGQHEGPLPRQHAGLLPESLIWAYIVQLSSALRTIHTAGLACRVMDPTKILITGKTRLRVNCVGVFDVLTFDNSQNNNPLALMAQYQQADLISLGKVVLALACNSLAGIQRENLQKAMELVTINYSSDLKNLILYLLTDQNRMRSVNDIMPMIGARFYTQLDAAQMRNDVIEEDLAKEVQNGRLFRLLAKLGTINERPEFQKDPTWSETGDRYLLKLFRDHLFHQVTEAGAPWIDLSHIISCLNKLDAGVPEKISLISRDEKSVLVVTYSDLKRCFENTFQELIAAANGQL
# Summary of the method: (§1)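 Values are fold changes against the detergent-processed vehicle, based on vsn-normalised intensities. Jurkat crude lysate was treated at eight concentrations from 0.1 to 10 mM (10 min at room temperature, then 3 min at 37 °C), solubilised with 0.8% NP40 and benzonase, ultracentrifuged and analysed by TMT-labelled LC-MS/MS over three independent experiments.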
# UniProt Q5SGD2|Q5SGD2-3 = target: T2, UniProt Q5SGD2|Q5SGD2-3
# T2 sequence (whole entry): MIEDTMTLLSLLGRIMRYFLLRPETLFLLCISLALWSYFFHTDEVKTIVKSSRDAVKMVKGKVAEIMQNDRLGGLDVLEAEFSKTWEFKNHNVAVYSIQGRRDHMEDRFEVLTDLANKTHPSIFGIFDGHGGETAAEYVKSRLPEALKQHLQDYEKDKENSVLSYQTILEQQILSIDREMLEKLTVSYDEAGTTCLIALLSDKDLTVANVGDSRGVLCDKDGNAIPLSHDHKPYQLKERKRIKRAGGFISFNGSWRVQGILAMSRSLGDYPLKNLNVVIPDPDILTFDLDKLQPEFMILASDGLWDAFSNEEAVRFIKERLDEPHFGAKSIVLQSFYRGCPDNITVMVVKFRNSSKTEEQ
# Summary of the method: as §1
# [1] = target: T3, UniProt Q6PJT7-2|Q6PJT7-3|Q6PJT7-5|Q6PJT7-9|Q6PJT7
# T3 sequence (whole entry): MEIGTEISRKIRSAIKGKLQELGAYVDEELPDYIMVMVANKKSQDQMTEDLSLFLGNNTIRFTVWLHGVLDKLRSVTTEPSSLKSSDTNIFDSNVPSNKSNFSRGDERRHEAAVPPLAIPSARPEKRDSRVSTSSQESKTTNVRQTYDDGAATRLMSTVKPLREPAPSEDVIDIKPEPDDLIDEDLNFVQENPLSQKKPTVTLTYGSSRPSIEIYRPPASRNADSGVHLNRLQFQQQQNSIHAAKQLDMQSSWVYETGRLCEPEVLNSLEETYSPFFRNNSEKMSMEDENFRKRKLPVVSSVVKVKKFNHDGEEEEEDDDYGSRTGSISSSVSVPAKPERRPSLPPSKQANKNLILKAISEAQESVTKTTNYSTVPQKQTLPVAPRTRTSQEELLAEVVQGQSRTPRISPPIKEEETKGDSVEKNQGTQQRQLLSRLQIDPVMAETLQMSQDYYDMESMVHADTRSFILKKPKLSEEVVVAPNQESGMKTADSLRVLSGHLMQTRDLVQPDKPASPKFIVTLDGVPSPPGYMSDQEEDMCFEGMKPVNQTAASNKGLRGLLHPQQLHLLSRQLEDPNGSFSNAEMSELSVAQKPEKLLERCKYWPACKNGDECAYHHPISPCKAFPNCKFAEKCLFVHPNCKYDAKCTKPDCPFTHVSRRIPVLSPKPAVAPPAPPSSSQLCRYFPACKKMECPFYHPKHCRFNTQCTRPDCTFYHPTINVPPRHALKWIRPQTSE
# Summary of the method: as §1
# UniProt Q8N0Z3 = target: T4, UniProt Q8N0Z3
# T4 sequence (whole entry): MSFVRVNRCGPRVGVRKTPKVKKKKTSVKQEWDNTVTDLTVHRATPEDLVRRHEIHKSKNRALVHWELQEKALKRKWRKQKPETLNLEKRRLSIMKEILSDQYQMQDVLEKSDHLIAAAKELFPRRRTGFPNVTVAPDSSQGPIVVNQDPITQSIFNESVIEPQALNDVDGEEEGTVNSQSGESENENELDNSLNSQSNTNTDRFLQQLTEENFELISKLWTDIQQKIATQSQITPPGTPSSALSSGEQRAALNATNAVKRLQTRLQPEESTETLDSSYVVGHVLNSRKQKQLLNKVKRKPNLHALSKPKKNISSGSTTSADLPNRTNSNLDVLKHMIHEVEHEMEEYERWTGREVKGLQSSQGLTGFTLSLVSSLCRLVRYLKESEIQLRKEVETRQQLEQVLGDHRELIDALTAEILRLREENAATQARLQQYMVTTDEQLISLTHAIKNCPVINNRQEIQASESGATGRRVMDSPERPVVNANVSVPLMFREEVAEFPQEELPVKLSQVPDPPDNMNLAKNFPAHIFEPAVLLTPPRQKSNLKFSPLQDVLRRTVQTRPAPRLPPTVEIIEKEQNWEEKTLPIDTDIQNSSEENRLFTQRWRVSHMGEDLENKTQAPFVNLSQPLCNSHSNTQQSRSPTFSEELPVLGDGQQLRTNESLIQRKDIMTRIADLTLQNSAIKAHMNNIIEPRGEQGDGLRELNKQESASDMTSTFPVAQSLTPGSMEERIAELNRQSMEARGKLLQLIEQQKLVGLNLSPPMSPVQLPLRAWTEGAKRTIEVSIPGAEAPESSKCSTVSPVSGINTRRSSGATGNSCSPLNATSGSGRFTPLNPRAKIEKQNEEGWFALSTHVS
# Summary of the method: as §1
# [2] = target: T5, UniProt Q92581-2|Q92581-3|Q92581
# T5 sequence (whole entry): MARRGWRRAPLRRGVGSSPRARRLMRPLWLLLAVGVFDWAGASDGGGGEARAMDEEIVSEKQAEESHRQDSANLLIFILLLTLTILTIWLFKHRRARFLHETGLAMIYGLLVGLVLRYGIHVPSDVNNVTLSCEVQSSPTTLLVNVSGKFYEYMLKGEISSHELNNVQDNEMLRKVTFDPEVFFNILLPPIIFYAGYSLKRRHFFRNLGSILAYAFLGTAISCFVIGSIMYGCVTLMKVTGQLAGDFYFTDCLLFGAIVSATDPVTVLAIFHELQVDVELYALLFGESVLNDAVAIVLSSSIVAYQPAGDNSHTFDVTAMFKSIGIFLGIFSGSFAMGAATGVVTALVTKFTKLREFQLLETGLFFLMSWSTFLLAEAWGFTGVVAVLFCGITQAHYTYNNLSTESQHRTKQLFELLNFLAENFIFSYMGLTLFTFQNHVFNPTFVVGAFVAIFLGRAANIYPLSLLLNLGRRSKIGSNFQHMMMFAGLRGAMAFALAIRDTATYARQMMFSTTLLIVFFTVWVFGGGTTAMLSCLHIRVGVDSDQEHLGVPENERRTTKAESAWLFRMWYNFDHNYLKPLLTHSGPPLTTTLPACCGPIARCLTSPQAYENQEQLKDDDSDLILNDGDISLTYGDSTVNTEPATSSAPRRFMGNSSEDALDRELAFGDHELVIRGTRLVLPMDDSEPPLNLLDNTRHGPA
# Summary of the method: as §1
compound,measurement,setting,value
Nc1ncnc2c1ncn2[C@@H]1O[C@H](COP(=O)(O)OP(=O)(O)NP(=O)(O)O)[C@@H](O)[C@H]1O [adenylyl imidodiphosphate],NP40-soluble protein abundance,UniProt Q58A45|Q58A45-3; concentration: 1mM,1.032 ± 0.0089
same,NP40-soluble protein abundance,UniProt Q58A45|Q58A45-3; concentration: 2mM,1.02 ± 0.024
same,NP40-soluble protein abundance,UniProt Q58A45|Q58A45-3; concentration: 4mM,1.02 ± 0.03
same,NP40-soluble protein abundance,UniProt Q58A45|Q58A45-3; concentration: 6mM,0.999 ± 0.026
same,NP40-soluble protein abundance,UniProt Q58A45|Q58A45-3; concentration: 8mM,1.03 ± 0.022
same,NP40-soluble protein abundance,UniProt Q58A45|Q58A45-3; concentration: 10mM,1.01 ± 0.022
same,NP40-soluble protein abundance,UniProt Q5SGD2|Q5SGD2-3; concentration: 1mM,1.02 ± 0.029
same,NP40-soluble protein abundance,UniProt Q5SGD2|Q5SGD2-3; concentration: 2mM,1.03 ± 0.049
same,NP40-soluble protein abundance,UniProt Q5SGD2|Q5SGD2-3; concentration: 4mM,1 ± 0.019
same,NP40-soluble protein abundance,UniProt Q5SGD2|Q5SGD2-3; concentration: 6mM,1 ± 0.016
same,NP40-soluble protein abundance,UniProt Q5SGD2|Q5SGD2-3; concentration: 8mM,1.02 ± 0.06
same,NP40-soluble protein abundance,UniProt Q5SGD2|Q5SGD2-3; concentration: 10mM,1.006 ± 0.0075
same,NP40-soluble protein abundance,[1]; concentration: 1mM,1.04 ± 0.018
same,NP40-soluble protein abundance,[1]; concentration: 2mM,1.17 ± 0.082
same,NP40-soluble protein abundance,[1]; concentration: 4mM,1.2 ± 0.061
same,NP40-soluble protein abundance,[1]; concentration: 6mM,1.28 ± 0.14
same,NP40-soluble protein abundance,[1]; concentration: 8mM,1.29 ± 0.15
same,NP40-soluble protein abundance,[1]; concentration: 10mM,1.33 ± 0.13
same,NP40-soluble protein abundance,UniProt Q8N0Z3; concentration: 1mM,0.943 ± 0.051
same,NP40-soluble protein abundance,UniProt Q8N0Z3; concentration: 2mM,0.976 ± 0.024
same,NP40-soluble protein abundance,UniProt Q8N0Z3; concentration: 4mM,0.959 ± 0.03
same,NP40-soluble protein abundance,UniProt Q8N0Z3; concentration: 6mM,0.955 ± 0.027
same,NP40-soluble protein abundance,UniProt Q8N0Z3; concentration: 8mM,0.957 ± 0.026
same,NP40-soluble protein abundance,UniProt Q8N0Z3; concentration: 10mM,0.964 ± 0.02
same,NP40-soluble protein abundance,[2]; concentration: 1mM,0.999 ± 0.012
same,NP40-soluble protein abundance,[2]; concentration: 2mM,0.9876 ± 0.0034
same,NP40-soluble protein abundance,[2]; concentration: 4mM,0.957 ± 0.028
same,NP40-soluble protein abundance,[2]; concentration: 6mM,0.9812 ± 0.0025
same,NP40-soluble protein abundance,[2]; concentration: 8mM,0.979 ± 0.025
same,NP40-soluble protein abundance,[2]; concentration: 10mM,0.96 ± 0.026
